Reference: PubChem BioAssay (EPA / NIEHS)
Values joined by “and” are separate entries in the source; they are usually repeats but may differ in a detail not shown here. Identical values can stand only once. More than one record can exist for a structure, and the calls need not agree. Active and inactive are the calls of the source. Rule for the calls: active = hit-call score of the fitted dose curve at least 0.9, where 1 is the maximum; inactive = score below 0.9.

Columns and labels:
[1] = read-out: Tissue plasminogen activator (tPA), PLAT (gene 5327); assay: BSK_BE3C_tPA: BioMAP Diversity Plus: BE3C Assay for Tissue plasminogen activator (tPA) Biomarker Activity (AID 2283041); details: primary human bronchial epithelial cells; actives raise or lower the signal
Outline: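 Primary human lung bronchial epithelial cultures receive test chemical; after 24 h, tPA is quantified by ELISA, and gain or loss of signal is fitted bidirectionally relative to DMSO baseline.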

[2] = read-out: Interleukin-8 (IL8), CXCL8 (gene 3576); assay: BSK_CASM3C_IL8: BioMAP Diversity Plus: CASM3C Assay for Interleukin-8 (IL8) Biomarker Activity (AID 2283042); details: primary human coronary artery smooth muscle cells; actives raise or lower the signal;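 note: IL-8 protein level quantified by ELISA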
[3] = read-out: Human Leukocyte Antigen - DR isotype (HLADR), HLA-DRA (gene 3122); assay: BSK_CASM3C_HLADR: BioMAP Diversity Plus: CASM3C Assay for Human Leukocyte Antigen - DR isotype (HLADR) Biomarker Activity (AID 2283043); details: primary human coronary artery smooth muscle cells; actives raise or lower the signal;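 note: cell-surface HLA-DR protein level quantified by ELISA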
[4] = read-out: Macrophage colony-stimulating factor (MCSF), CSF1 (gene 1435); assay: BSK_CASM3C_MCSF: BioMAP Diversity Plus: CASM3C Assay for Macrophage colony-stimulating factor (MCSF) Biomarker Activity (AID 2283044); details: primary human coronary artery smooth muscle cells; actives raise or lower the signal;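 note: M-CSF protein amount quantified by ELISA after 24 h exposure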
[5] = read-out: Low-density lipoprotein receptor (LDLR), LDLR (gene 3949); assay: BSK_CASM3C_LDLR: BioMAP Diversity Plus: CASM3C Assay for Low-density lipoprotein receptor (LDLR) Biomarker Activity (AID 2283045); details: primary human coronary artery smooth muscle cells; actives raise or lower the signal;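 note: LDLR protein level on the cell surface quantified by ELISA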
[6] = read-out: Monocyte Chemoattractant Protein-1 (MCP1), CCL2 (gene 6347); assay: BSK_CASM3C_MCP1: BioMAP Diversity Plus: CASM3C Assay for Monocyte Chemoattractant Protein-1 (MCP1) Biomarker Activity (AID 2283046); details: primary human coronary artery smooth muscle cells; actives raise or lower the signal;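 note: MCP-1 level quantified by ELISA 24 h after dosing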
[7] = BSK_CASM3C_Proliferation: Cell Proliferation Assessment in the BioMAP Diversity Plus: CASM3C Assay (AID 2283047); details: primary human coronary artery smooth muscle cells;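 note: sulforhodamine B total protein stain as relative cell number at 560 nm; sub-confluent cells exposed 48 h before staining; fitted both ways against DMSO so gain or loss of cell number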
[8] = read-out: Monokine induced gamma interferon (MIG), CXCL9 (gene 4283); assay: BSK_CASM3C_MIG: BioMAP Diversity Plus: CASM3C Assay for Monokine induced gamma interferon (MIG) Biomarker Activity (AID 2283048); details: primary human coronary artery smooth muscle cells; actives raise or lower the signal;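 note: MIG protein level measured by ELISA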
[9] = read-out: serum amyloid A (SAA), SAA1 (gene 6288); assay: BSK_CASM3C_SAA: BioMAP Diversity Plus: CASM3C Assay for serum amyloid A (SAA) Biomarker Activity (AID 2283049); details: primary human coronary artery smooth muscle cells; actives raise or lower the signal;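 note: SAA protein level quantified by ELISA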
[10] = BSK_CASM3C_SRB: Viability Assessment in the BioMAP Diversity Plus: CASM3C Assay (AID 2283050); details: primary human coronary artery smooth muscle cells;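 note: total protein by SRB staining as cytotoxicity measure in parallel cultures; cells exposed to compound for 24 h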

Measured: AC50

Cc1cc(CCC(=O)OCCOCCOCCOC(=O)CCc2cc(C)c(O)c(C(C)(C)C)c2)cc(C(C)(C)C)c1O
inactive: all assays above

CCN(CC)C(=O)N(CC)CC
inactive: all assays above

CC(CN=Cc1ccccc1O)N=Cc1ccccc1O (centres undefined)
inactive: [1] | [2] | [3] | [4] | [5] | [6] | [7] | [8] | [9] | [10]
active: [1] 8.3 µM | [5] 20 µM | [7] 1.64 µM

CS(=O)(=O)OCCCCOS(C)(=O)=O
inactive: all assays above

CCCCOC(=O)CCCCCCCC(=O)OCCCC
inactive: all assays above

C=CC(C)(O)CCC=C(C)C (centres undefined)
active: [7] 4.81 µM
inactive: [1] | [2] | [3] | [4] | [5] | [6] | [7] | [8] | [9] | [10]

CCCCCCCCCCCCCCCC(=O)OC/C=C(C)/C=C/C=C(C)/C=C/C1=C(C)CCCC1(C)C
inactive: all assays above

COc1ccc(CCN2CCC(Nc3nc4ccccc4n3Cc3ccc(F)cc3)CC2)cc1
active: [5] 1.54 µM | [7] 8.02 µM
inactive: all other assays above

CN(C)C(=O)Nc1ccc(Oc2ccc(Cl)cc2)cc1
active: [1] 4.19 µM
inactive: all other assays above

O=C1OC2(c3ccccc31)c1ccc(O)c(Br)c1Oc1c2ccc(O)c1Br
active: [1] 20 µM
inactive: all other assays above

O=C1c2ccccc2C(=O)c2c(O)ccc(O)c21
active: [3] 4.94 µM | [7] 15 µM
inactive: all other assays above

CN(C)C(=S)SC(=S)N(C)C
active: [3] 19.9 µM | [7] 19.9 µM | [8] 19.9 µM
inactive: all other assays above

CCCCCCC(CO)CCCC (centres undefined)
inactive: all assays above

CCCCN(CCCC)C(=O)N(CCCC)CCCC
active: [1] 6.94 µM | [2] 20 µM | [3] 12.5 µM | [4] 17.4 µM | [5] 20 µM | [6] 20 µM | [7] 10.4 µM | [8] 20 µM | [9] 10.8 µM | [10] 13.9 µM

O=CN1CCOCC1
inactive: all assays above

CSCCC=O
inactive: all assays above

CC(C)(C)CC(C)(C)c1ccc(OCCOCC[N+](C)(C)Cc2ccccc2)cc1
active: [2] 7.3 µM | [3] 6.1 µM | [4] 7.89 µM | [5] 8.21 µM | [6] 8.03 µM | [7] 7.66 µM | [8] 9.51 µM | [9] 5 µM | [10] 7.54 µM
inactive: [1]

CC1(C)CCC[C@]2(C)[C@H]3CCO[C@]3(C)CC[C@@H]12
active: [1] 23 µM and 20 µM | [2] 33 µM | [3] 34.9 µM and 32.9 µM | [4] 20 µM | [6] 33.4 µM and 33.3 µM | [7] 36.3 µM and 36.8 µM | [8] 30.4 µM and 31.2 µM | [9] 34.2 µM and 31.3 µM | [10] 34.5 µM and 35.3 µM
inactive: [2] | [4] | [5]

C=C(C)C(=O)OCCOCCOCCOC(=O)C(=C)C
active: [3] 0.0969 µM | [4] 0.016 µM
inactive: all other assays above

CCCCCC(C=O)=Cc1ccccc1
active: [3] 31 µM | [4] 31.9 µM | [6] 27.5 µM | [7] 30.1 µM | [10] 33.5 µM
inactive: [1] | [2] | [5] | [8] | [9]

O=C(Nc1ccc2c(O)c(N=Nc3ccc(N=Nc4ccc(S(=O)(=O)O)cc4)cc3)c(S(=O)(=O)O)cc2c1)c1ccccc1
active: [1] 5.36 µM and 5.91 µM
inactive: all other assays above

C1=CC2C3C=CC(C3)C2C1 (centres undefined)
inactive: all assays above

c1ccc(Oc2ccccc2)cc1
inactive: all assays above

C=C(C)[C@H]1CC=C(C)C(=O)C1
inactive: all assays above

CCC(C)c1cc([N+](=O)[O-])cc([N+](=O)[O-])c1OC(=O)OC(C)C (centres undefined)
active: [1] 13.6 µM | [2] 4.74 µM | [3] 13.7 µM | [4] 32.7 µM | [5] 31.8 µM | [6] 32.3 µM | [7] 29.7 µM | [8] 30.7 µM | [9] 34.1 µM | [10] 25.8 µM

COc1ccc(OC)c(N=Nc2c(O)ccc3ccccc23)c1
active: [4] 0.0186 µM | [5] 0.119 µM | [7] 33.6 µM | [10] 20 µM
inactive: all other assays above

O=C1OC[C@H](Cc2cccc(O)c2)[C@H]1Cc1cccc(O)c1
inactive: all assays above

CC1(C)C2=CCCC(C)(C)[C@]23CC[C@H]1C3
active: [1] 31.5 µM | [3] 20 µM | [4] 32.7 µM | [5] 34.6 µM | [6] 31.3 µM | [7] 30.7 µM | [9] 20 µM | [10] 31.1 µM
inactive: [2] | [8]

CC(=O)c1c(C)c([N+](=O)[O-])c(C(C)(C)C)c([N+](=O)[O-])c1C
inactive: all assays above

C=C(C)C(=O)OCC(CC)(COC(=O)C(=C)C)COC(=O)C(=C)C
active: [6] 4.8 µM
inactive: all other assays above

C=C(C)C(=O)OCCOCCOCCOCCOC(=O)C(=C)C
active: [3] 1.44 µM
inactive: all other assays above

CC(C)(N=C=O)c1cccc(C(C)(C)N=C=O)c1
inactive: all assays above

CC(=O)Nc1ccc(C(=O)CCl)cc1
active: [2] 12.6 µM | [3] 3.78 µM | [4] 8.22 µM | [5] 11.6 µM | [6] 8.38 µM | [7] 5.44 µM | [8] 8.96 µM | [10] 12.8 µM
inactive: [9]

C[C@@H]1CCN(C(=O)[C@H](CCCN=C(N)N)NS(=O)(=O)c2cccc3c2NC[C@H](C)C3)[C@@H](C(=O)O)C1
inactive: all assays above

IC(I)I
inactive: all assays above

CC(=O)C1(C)CC2=C(CCCC2(C)C)CC1C (centres undefined)
active: [1] 12.7 µM | [4] 10.3 µM | [6] 20 µM | [7] 13.2 µM | [8] 27.6 µM | [9] 11.9 µM | [10] 12.4 µM
inactive: [2] | [5]
